Test results published in PubChem BioAssay AID651640 (Broad Institute, 2012).
Among all 350,000 compounds or so, about 6,000 (1.7%) were called active. Another 5% or so got no clear call; they are omitted. Cut-off read from the data, not from the text of the source: active = CPE inhibition above about 20% (passing the limit was not always enough); inconclusive = no clear call, values can overlap the other calls; tested in BHK-21 cells. Only a selection was taken, and actives are over-represented in it overall.

Experiment: protection of cells from dengue 2 killing – plate reader, single concentration, primary screen (AID 651640);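 note: 0% = median of neutral control wells and 100% = median of positive control wells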
Conditions: DENV2-infected cells, cytopathic effect rescue, at 9.99 µM, stronger effect = higher value
With `CCS(=O)(=O)N1CCCCN2[C@@H](CO)[C@@H](c3ccc(-c4ccccc4)cc3)[C@@H]2C1` the CPE inhibition was 12.3% (inactive).
For `Cc1ccccc1NC(=O)Cc1nc(COC(=O)CNC(=O)c2ccc(Cl)cc2Cl)cs1`, the CPE inhibition was -7.77% (inactive).
In the case of `CO[C@@H]1CN(C)C(=O)c2ccc(NC(=O)Nc3ccccc3)cc2OC[C@H](C)N(C(=O)CC2CC2)C[C@@H]1C`, the CPE inhibition is reported as -5.7% (inactive).
For `C[C@H]1CN([C@@H](C)CO)C(=O)c2cccc(NC(=O)Nc3ccccc3)c2O[C@H]1CN(C)S(=O)(=O)c1ccc(Cl)cc1`, the CPE inhibition was 29.2% (active).
In the case of `CCC(=O)Nc1ccc2c(c1)OC[C@H](C)N(CC1CCOCC1)C[C@@H](C)[C@@H](OC)CN(C)C2=O`, the CPE inhibition is reported as -4.88% (inactive).
With `C[C@@H]1CCCCO[C@H](CN(C)C(=O)CCC(F)(F)F)[C@H](C)CN([C@H](C)CO)C(=O)c2cc(NC(=O)NC3CCCCC3)ccc2O1` the CPE inhibition was 0.687% (inactive).
For `COc1ccc2sc(-c3ccccc3OC)c(-c3ccc(OCCN4CCCC4)cc3)c2c1`, the CPE inhibition was -8.2% (inactive).
With `CCOC(=O)[C@]12CCCC=C1N(Cc1ccc(Cl)cc1Cl)C(=O)[C@H](CC(=O)N1CCCCC1)C2` the CPE inhibition was 4.66% (inactive).
With `Cc1ccccc1S(=O)(=O)N1[C@H](C#N)[C@H](c2ccccc2)[C@H]1CO` the CPE inhibition was 9.21% (inactive).
With `C[C@H]1CN([C@@H](C)CO)C(=O)c2cc(/C=C/c3ccccc3)cnc2O[C@@H]1CN(C)C(=O)c1ccc(F)cc1` the CPE inhibition was -7.53% (inactive).
With `OC[C@@H]1[C@H](c2ccc(C3=CCCC3)cc2)[C@H]2CN(Cc3ccncc3)CCCCN12` the CPE inhibition was 41% (active).
In the case of `COc1ccccc1-c1ccc([C@@H]2[C@@H](CO)N3CCCCN(C(=O)c4ccncc4)C[C@@H]23)cc1`, the CPE inhibition is reported as -5.15% (inactive).
In the case of `COCC#Cc1ccc2c(c1)O[C@H](CN(C)C(=O)CN(C)C)[C@@H](C)CN([C@H](C)CO)S2(=O)=O`, the CPE inhibition is reported as -5.36% (inactive).
In the case of `CCC(=O)N1C[C@H](C)[C@H](OC)CN(C)C(=O)c2ccc(NC(=O)Nc3ccccc3)cc2OC[C@H]1C`, the CPE inhibition is reported as -7.71% (inactive).
For `CN1OC[C@@H]2CN(C(=O)c3ccc(-c4ccccc4)cc3)[C@H](c3ccc(-c4cccc(F)c4)cc3)C[C@@H]21`, the CPE inhibition was -4.1% (inactive).
In the case of `COc1ccc(NC(=O)Nc2ccc3c(c2)C(=O)N([C@@H](C)CO)C[C@@H](C)[C@H](CN(C)C(=O)NC(C)C)OCCCC[C@H](C)O3)cc1`, the CPE inhibition is reported as 3.37% (inactive).
In the case of `CN(Cc1cccc2ncccc12)C(=O)CC1C(=O)NCCN1Cc1ccc(F)cc1` (centres undefined), the CPE inhibition is reported as 2.99% (inactive).
For `CCOC(=O)C1CCN(Cc2c(C(=O)N3CCOCC3)nc3c(C)cccn23)CC1`, the CPE inhibition was 115% (active).
In the case of `NC1=NC[C@@H](Cc2ccc(O)cc2)N1CC1CCCCC1`, the CPE inhibition is reported as 2.56% (inactive).
For `CCCNC(=O)N1C[C@H](C)[C@H](OC)CN(C)C(=O)c2cc(NC(=O)CC)ccc2OC[C@H]1C`, the CPE inhibition was -0.559% (inactive).
With `COc1ccc(S(=O)(=O)Nc2cccc3c2O[C@@H](CN(C)S(=O)(=O)c2ccc(F)cc2)[C@H](C)CN([C@H](C)CO)C3=O)cc1` the CPE inhibition was -7.57% (inactive).
For `COc1ccc(-c2ccccc2[C@H]2[C@@H](CO)N(C(=O)C3CCC3)[C@H]2C#N)cc1`, the CPE inhibition was 70.3% (active).
In the case of `Cc1noc(C)c1NC(=O)Nc1ccc2c(c1)C(=O)N([C@H](C)CO)C[C@H](C)[C@H](CN(C)Cc1ccc(C(=O)O)cc1)OCCCC[C@H](C)O2`, the CPE inhibition is reported as 3.28% (inactive).
With `Cc1noc(C)c1S(=O)(=O)N(C)C[C@@H]1OCCCC[C@H](C)Oc2ccc(NC(=O)Nc3ccc4c(c3)OCO4)cc2C(=O)N([C@H](C)CO)C[C@H]1C` the CPE inhibition was 27.1% (active).
In the case of `C[C@H]1CN([C@@H](C)CO)C(=O)Cc2cc(NC(=O)CCCCCC(=O)Nc3ccccc3N)ccc2O[C@H]1CN(C)C(=O)Nc1ccc(F)cc1`, the CPE inhibition is reported as 6.87% (inactive).
For `Cc1ccc(-c2cc(=O)c3ccc(F)cc3[nH]2)cc1`, the CPE inhibition was 25% (active).
For `CO[C@@H]1CN(C)C(=O)c2ccc(NS(=O)(=O)c3c(C)noc3C)cc2OC[C@H](C)NC[C@@H]1C`, the CPE inhibition was -11.3% (inactive).
With `Cc1cccc(NC(=O)COC(=O)CCc2ccccc2)c1C` the CPE inhibition was 0.193% (inactive).
For `COC(=O)C[C@@H]1C[C@@H]2c3cc(NC(=O)NC4CCCC4)ccc3O[C@@H]2[C@@H](CO)O1`, the CPE inhibition was -3.24% (inactive).
In the case of `C[C@@H](O)C#Cc1ccc([C@@H]2[C@H]3CN(C(=O)c4ccc5c(c4)OCO5)CCCCN3[C@H]2CO)cc1`, the CPE inhibition is reported as 2.09% (inactive).
With `O=C(C[C@@H]1CC[C@H]2[C@@H](COC[C@@H](O)CN2C(=O)Nc2ccc(F)cc2)O1)NCC1CC1` the CPE inhibition was -0.669% (inactive).
In the case of `Cc1ccc(S(=O)(=O)N2C[C@]3(O)C[C@@H]4C(=O)N(c5ccccc5)C(=O)[C@@H]4C[C@]3(OC(=O)NC3CC3)C2)cc1`, the CPE inhibition is reported as 0.334% (inactive).
For `COc1ccc2c3c(n(C)c2c1)[C@@H](CO)N(C)CC31CN(CC2CC2)C1`, the CPE inhibition was -0.913% (inactive).
In the case of `COC(=O)[C@H]1C[C@H](OC(=O)NCc2ccccc2)[C@@]2(O)CN(S(=O)(=O)c3ccc(C)cc3)CC2[C@H]1C(=O)OC` (some centres undefined), the CPE inhibition is reported as 11.6% (inactive).
In the case of `CO[C@@H]1CN(C)C(=O)c2cc(NC(=O)c3ccccc3)ccc2OC[C@H](C)N(C(=O)CN(C)C)C[C@H]1C`, the CPE inhibition is reported as -4.5% (inactive).
For `C[C@@H]1CN([C@@H](C)CO)C(=O)c2cccc(NS(=O)(=O)c3cccs3)c2O[C@H]1CN(C)Cc1ccncc1`, the CPE inhibition was -4.19% (inactive).
In the case of `O=C(C[C@@H]1CC[C@@H](NS(=O)(=O)c2ccccc2)[C@H](CO)O1)NCc1ccc(Cl)c(Cl)c1`, the CPE inhibition is reported as 3.78% (inactive).
With `C[C@H](CO)N1C[C@H](C)[C@@H](CN(C)S(=O)(=O)c2cn(C)cn2)OCCCC[C@H](C)Oc2ccc(NC(=O)Cc3ccccc3)cc2C1=O` the CPE inhibition was 123% (active).
For `COc1cccc(NC(=O)CN(C)C(=O)/C=C/c2cn(-c3ccccc3)nc2-c2cccs2)c1`, the CPE inhibition was -12.9% (inactive).
For `COCC(=O)N1CC[C@@H]2[C@@H](CO)Nc3ccc(-c4ccc(C(=O)N(C)C)cc4)cc3[C@@H]21`, the CPE inhibition was 5.72% (inactive).
With `CC(C)C#Cc1ccc2c(c1)O[C@@H](CN(C)C(=O)Nc1ccccc1)[C@H](C)CN([C@H](C)CO)S2(=O)=O` the CPE inhibition was -2.16% (inactive).
For `COc1ccc(NC(=O)N[C@@H]2CC[C@H](CCn3cc(-c4ccc(OC)cc4)nn3)O[C@@H]2CO)cc1`, the CPE inhibition was 3.46% (inactive).
With `C[C@@H]1CCCCO[C@H](CN(C)C(=O)Nc2cccc3ccccc23)[C@@H](C)CN([C@@H](C)CO)C(=O)c2cc(NC(=O)Nc3ccc(F)cc3)ccc2O1` the CPE inhibition was 32.7% (active).
With `CCN1C(=S)N[C@@H](CCc2ccccc2)[C@H](C(=O)OC)[C@H]1C` the CPE inhibition was 65.7% (active).
With `CN1c2ccc(-c3ccc(C#N)cc3)cc2[C@@H]2[C@@H](CCN2C(=O)C2CCCCC2)[C@H]1CO` the CPE inhibition was -20.7% (inactive).
For `COc1ccc(CCNC(=S)N2CCN(S(=O)(=O)c3ccc(F)cc3)CC2)cc1`, the CPE inhibition was 53.1% (active).
In the case of `C[C@H](CO)N1C[C@H](C)[C@H](CN(C)Cc2cccc(F)c2)Oc2ncc(C#CCN(C)C)cc2C1=O`, the CPE inhibition is reported as -7.01% (inactive).
With `Nc1c(C(=O)c2cccs2)sc2nsc(SCCN3CCCCC3)c12` the CPE inhibition was 29.4% (active).
In the case of `CCCC(=O)Nc1ccc2c(c1)C(=O)N(C)C[C@H](OC)[C@@H](C)CN(C(C)=O)[C@H](C)CO2`, the CPE inhibition is reported as 68% (active).
With `FC(F)(F)c1ccc(-c2cccc3c2C2CC3CCN2Cc2ccccc2)cc1` (centres undefined) the CPE inhibition was -4.78% (inactive).
With `COc1ccccc1-c1ccc2n(c1=O)C[C@H]1[C@H](CO)[C@@H](C(=O)N[C@@H](C)c3ccccc3)[C@@H]2N1C` the CPE inhibition was -8.56% (inactive).
In the case of `COc1ccc2c3c([nH]c2c1)[C@@H](CO)N(Cc1nccs1)CC31CCN(C(=O)C2CCCC2)CC1`, the CPE inhibition is reported as -11.8% (inactive).
For `C[C@@H]1CCCCO[C@@H](CN(C)S(=O)(=O)c2cn(C)cn2)[C@H](C)CN([C@@H](C)CO)C(=O)c2cc(NC(=O)Nc3ccccc3)ccc2O1`, the CPE inhibition was -1.09% (inactive).
With `CCC(CO)Oc1cc(NC(=O)c2cccc3ccccc23)c2ncn(C(C)C)c2c1` (centres undefined) the CPE inhibition was -11.1% (inactive).
For `CCOC(=O)[C@H]1[C@H]2COc3ccc(Cl)cc3[C@@H]2N2C(=O)c3cc(C)ccc3NC(=O)[C@@]12C`, the CPE inhibition was 4.71% (inactive).
For `O=C(Nc1cc(F)ccc1F)N1CCCCN2[C@H](C1)[C@H](c1ccc(-c3cccnc3)cc1)[C@@H]2CO`, the CPE inhibition was -2.73% (inactive).
In the case of `CO[C@H]1CN(C)C(=O)c2cc(NC(=O)c3nc4ccccc4s3)ccc2OC[C@H](C)N(Cc2cccnc2)C[C@@H]1C`, the CPE inhibition is reported as 21.1% (active).
With `Cc1ccc(-c2ccc(CN3C(C(C)C)C(=O)N(Cc4cn(CCC5OCCO5)nn4)CCS3(=O)=O)cc2)cc1` (centres undefined) the CPE inhibition was 6.07% (inactive).
In the case of `C[C@@H](NC(=O)C[C@@H]1CC[C@@H](NC(=O)C2CCOCC2)[C@@H](CO)O1)c1ccccc1`, the CPE inhibition is reported as 11.3% (inactive).
With `C[C@@H]1CN([C@@H](C)CO)C(=O)c2cc(C3=CCCC3)cnc2O[C@H]1CN(C)Cc1ccccc1F` the CPE inhibition was 3.87% (inactive).
With `COc1cccc(CNC(=O)CCN2C(=S)NC(C)(C)CC2C)c1` (centres undefined) the CPE inhibition was 8.33% (inactive).
In the case of `C[C@@H]1CCCCO[C@@H](CN(C)C(=O)Cc2ccccc2)[C@H](C)CN([C@@H](C)CO)C(=O)c2cc(NC(=O)Nc3ccc4c(c3)OCO4)ccc2O1`, the CPE inhibition is reported as -20.6% (inactive).
For `O=C(C[C@H]1C=C[C@H](NC(=O)c2cccc(F)c2)[C@@H](CO)O1)NCc1ccc(Oc2ccccc2)cc1`, the CPE inhibition was -9.22% (inactive).
For `Cc1ccc(S(=O)(=O)N(C)C[C@H]2OCCCC[C@@H](C)Oc3ccc(NS(C)(=O)=O)cc3C(=O)N([C@H](C)CO)C[C@@H]2C)cc1`, the CPE inhibition was 24.2% (active).
